5 molecules from PubChem BioAssay can be followed below.

Several values for one entry are separate records, joined by “and”; a condition that tells them apart may be missing. Equal values may be shown once. Records with an inconclusive call do not appear. Activity calls are given as the source filed them.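 How the source made its calls, unless noted: active means compounds whose cell count with miR-34 switched on is under 0.7 times the count with it off; inactive means the rest.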

Assay [1] in a line: liver-stage malaria parasite growth inhibition, primary screen, cell-based, HepG2, luciferase luminescence, HepG2 viability (AID 624349; in the data active means parasite load remaining mostly below about 12%, no sharp cut-off; inactive means mostly above about 10%;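 further: 100% = mean of DMSO negative control wells on the same plate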). The following applies: P. berghei liver stage in HepG2, luciferase luminescence, concentration not given here; parasite load remaining: stronger effect = lower value; viability: measured here: HepG2 viability without parasites.
The nature of assay [2]: stimulators of nuclear beta-catenin in C2C12, primary screen, imaging, WNT3A-conditioned medium, mouse C2C12, NPC library (AID 1117326; in the data active means nuclear beta-catenin stimulation mostly above about 4.2%, no sharp cut-off; inactive means mostly below about 10%). Particulars: stronger effect = higher value.
A short description of assay [3]: stimulators of insulin release from INS-1E, primary screen, cell-based, 5 mM glucose, NPC library (AID 1117329;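 active means compound raises insulin release from rat beta cells at 5 mM glucose, no numeric limit stated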). The following applies: rat INS-1E insulin secretion, at 10 µM, stronger effect = higher value.
Assay [4] can be described thus: growth inhibition of GSK3B-pretreated HCT116 cells – cell-based, CellTiter-Glo, 0.2 to 20 µM (AID 1117336;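 active means compounds lowering colon cancer cell viability after pretreatment blocking the GSK3B kinase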). The following applies: HCT116 viability after GSK3B inhibitor, at 20 µM, stronger effect = higher value.
The nature of assay [5]: inhibition of endothelial tube formation, primary screen, imaging, VEGF stimulated, CD31 staining, tube area, NPC library (AID 1117340;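 active means compound that reduces growth-factor-driven endothelial tube area in a mixed cell culture, no cutoff stated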). Particulars: VEGF-stimulated ADSC/ECFC co-culture, at 10 µM, stronger effect = higher value.
Assay [6] in a line: glucagon-like peptide 1 release enhancers, primary assay, NCI-H716 cell line, NPC library (AID 1117341;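 active means compound raises GLP1 secretion from the human gut endocrine cells, with no numeric limit stated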). The following applies: NCI-H716 cells, at 10 µM, stronger effect = higher value.
A short description of assay [7]: HCT116 colon cancer cell growth inhibition, primary screen, CellTiter-Glo luminescence, NPC library (AID 1117342;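 active means compounds that lower survival of HCT116 colon cancer cells in the luminescence readout, no numeric limit stated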). The following applies: at 20 µM (top of the series).
The nature of assay [8]: CellTiter-Glo luminescent readout of SW480 viability loss, NPC library primary (AID 1117343;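 active means compounds that lower viability of the colon cancer cells in the luminescence readout, with no numeric limit stated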). The following applies: CellTiter-Glo luminescence; at 20 µM (top of the series) unless noted.
Assay [9] in a line: decreased DLD-1 cellular survival, CellTiter-Glo luminescent readout, NPC compound collection, primary HTS (AID 1117346;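 active means compounds that lower survival of DLD-1 colon cancer cells in the luminescence readout, no cutoff given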). Particulars: DLD-1 viability, CellTiter-Glo luminescence; at 20 µM (top of the series).
Assay [10] can be described thus: sensitizers of A549 cells to miR-34 induction, primary screen, imaging, A549 dox-inducible miR-34, nuclei and caspase counts (AID 1347080). The following applies: A549 miR-34 inducible, Hoechst nuclei count, 48 h.
Assay [11] can be described thus: survival rescue of mitochondrial mutant cells in low glucose, primary screen, MELAS cybrids, Rieske KO mouse fibroblasts, CellTiter-Glo (AID 1508586;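 active means mean z-score across replicates of 1.96 or higher in either the MELAS or the Rieske mutant cell line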;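 further: z relative to plate mean and SD of compound and empty wells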).
The target of assay [12] is ATP-dependent translocase ABCB1 (Homo sapiens) (UniProt P08183). In words: MDR1 (ABCB1) efflux transporter inhibition, cell-based (AID 377; in the data active means fluorescence slope change above about 50%). The following applies: MDR1-expressing cells, fluorescent substrate accumulation slope; stronger effect = higher value; concentration not given here.
For assay [13], the target named is NAD(+) hydrolase SARM1 (Homo sapiens) (UniProt Q6SZW1). In words: SARM1 TIR NADase inhibitors, cell lysate, NAD-Glo luminescence (AID 1508614;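 active means compound whose remaining NAD level is above about 45 nM, limit read from the data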). The following applies: SAM-TIR HEK293T lysate NADase, at 1 µM, stronger effect = higher value.
The target in assay [14] is Mitogen-activated protein kinase 7 (Homo sapiens) (UniProt Q13164). In words: ERK5 transactivation activators in reporter cells, primary screen, cell-based, HTS (AID 1508626;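 active means luciferase signal above three times the same-plate solvent-only control wells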;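 further: luciferase driven by Gal4-ERK5 fusion binding five Gal4 sites before minimal TATA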). Particulars: HeLa Gal4-ERK5 transactivation, 18 h, at 5 µM, stronger effect = higher value.
Where [15] appears, read: stronger effect = lower value, cell number ratio, induced over uninduced.
[16] abbreviates: measured here: relative caspase fold change +Dox/-Dox.
Where [17] appears, read: measured here: total cells with miR-34 induction, stronger effect = lower value.
The mark [18] stands for this setting: measured here: total cells without miR-34 induction.
[19] abbreviates: MELAS cybrid survival, CellTiter-Glo 48 h, stronger effect = higher value.
Setting [20] is: Rieske KO mouse fibroblast survival, CellTiter-Glo 72 h.

NAD(+) hydrolase SARM1 (Homo sapiens), sequence (Q6SZW1 whole entry, looked up, the tested form may be a part): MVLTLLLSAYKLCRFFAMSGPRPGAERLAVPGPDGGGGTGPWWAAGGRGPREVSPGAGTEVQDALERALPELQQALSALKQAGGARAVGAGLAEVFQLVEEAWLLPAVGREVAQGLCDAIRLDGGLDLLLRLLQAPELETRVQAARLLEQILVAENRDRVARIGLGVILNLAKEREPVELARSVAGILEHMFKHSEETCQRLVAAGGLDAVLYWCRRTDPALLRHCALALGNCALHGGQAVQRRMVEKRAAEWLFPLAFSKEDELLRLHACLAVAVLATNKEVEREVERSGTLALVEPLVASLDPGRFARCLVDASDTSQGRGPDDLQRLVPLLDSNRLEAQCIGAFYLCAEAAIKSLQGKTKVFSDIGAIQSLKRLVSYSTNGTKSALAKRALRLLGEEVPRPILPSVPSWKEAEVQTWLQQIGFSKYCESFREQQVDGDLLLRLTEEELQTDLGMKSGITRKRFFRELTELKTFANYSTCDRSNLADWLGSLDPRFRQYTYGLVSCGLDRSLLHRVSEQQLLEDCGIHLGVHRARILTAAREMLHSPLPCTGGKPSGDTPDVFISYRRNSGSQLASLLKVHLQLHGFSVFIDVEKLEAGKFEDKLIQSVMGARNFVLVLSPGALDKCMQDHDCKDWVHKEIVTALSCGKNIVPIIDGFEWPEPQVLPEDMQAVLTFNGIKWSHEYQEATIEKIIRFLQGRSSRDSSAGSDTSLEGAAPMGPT
Mitogen-activated protein kinase 7 (Homo sapiens), sequence (Q13164 whole entry, looked up, the tested form may be a part): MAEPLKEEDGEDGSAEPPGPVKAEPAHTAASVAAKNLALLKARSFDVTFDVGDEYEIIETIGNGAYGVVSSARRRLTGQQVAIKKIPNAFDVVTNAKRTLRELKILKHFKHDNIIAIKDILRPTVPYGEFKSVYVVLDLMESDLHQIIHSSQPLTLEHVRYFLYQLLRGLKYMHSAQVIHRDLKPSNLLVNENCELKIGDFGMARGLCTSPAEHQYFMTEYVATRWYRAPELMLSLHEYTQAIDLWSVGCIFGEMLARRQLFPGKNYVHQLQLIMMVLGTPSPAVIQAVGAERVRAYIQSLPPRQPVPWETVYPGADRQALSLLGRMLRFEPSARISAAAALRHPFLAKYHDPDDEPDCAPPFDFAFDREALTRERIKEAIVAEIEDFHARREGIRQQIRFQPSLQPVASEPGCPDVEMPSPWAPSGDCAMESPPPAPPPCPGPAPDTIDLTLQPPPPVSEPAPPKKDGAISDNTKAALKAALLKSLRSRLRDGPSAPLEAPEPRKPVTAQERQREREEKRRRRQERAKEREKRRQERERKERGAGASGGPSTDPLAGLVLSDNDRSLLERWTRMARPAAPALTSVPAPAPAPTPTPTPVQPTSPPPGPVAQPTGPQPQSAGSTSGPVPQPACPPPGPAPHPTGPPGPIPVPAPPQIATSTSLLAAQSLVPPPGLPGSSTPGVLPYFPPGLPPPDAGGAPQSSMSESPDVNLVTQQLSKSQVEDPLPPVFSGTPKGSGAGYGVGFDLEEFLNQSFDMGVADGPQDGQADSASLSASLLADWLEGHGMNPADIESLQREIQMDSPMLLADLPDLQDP
ATP-dependent translocase ABCB1 (Homo sapiens), sequence (P08183 whole entry, looked up): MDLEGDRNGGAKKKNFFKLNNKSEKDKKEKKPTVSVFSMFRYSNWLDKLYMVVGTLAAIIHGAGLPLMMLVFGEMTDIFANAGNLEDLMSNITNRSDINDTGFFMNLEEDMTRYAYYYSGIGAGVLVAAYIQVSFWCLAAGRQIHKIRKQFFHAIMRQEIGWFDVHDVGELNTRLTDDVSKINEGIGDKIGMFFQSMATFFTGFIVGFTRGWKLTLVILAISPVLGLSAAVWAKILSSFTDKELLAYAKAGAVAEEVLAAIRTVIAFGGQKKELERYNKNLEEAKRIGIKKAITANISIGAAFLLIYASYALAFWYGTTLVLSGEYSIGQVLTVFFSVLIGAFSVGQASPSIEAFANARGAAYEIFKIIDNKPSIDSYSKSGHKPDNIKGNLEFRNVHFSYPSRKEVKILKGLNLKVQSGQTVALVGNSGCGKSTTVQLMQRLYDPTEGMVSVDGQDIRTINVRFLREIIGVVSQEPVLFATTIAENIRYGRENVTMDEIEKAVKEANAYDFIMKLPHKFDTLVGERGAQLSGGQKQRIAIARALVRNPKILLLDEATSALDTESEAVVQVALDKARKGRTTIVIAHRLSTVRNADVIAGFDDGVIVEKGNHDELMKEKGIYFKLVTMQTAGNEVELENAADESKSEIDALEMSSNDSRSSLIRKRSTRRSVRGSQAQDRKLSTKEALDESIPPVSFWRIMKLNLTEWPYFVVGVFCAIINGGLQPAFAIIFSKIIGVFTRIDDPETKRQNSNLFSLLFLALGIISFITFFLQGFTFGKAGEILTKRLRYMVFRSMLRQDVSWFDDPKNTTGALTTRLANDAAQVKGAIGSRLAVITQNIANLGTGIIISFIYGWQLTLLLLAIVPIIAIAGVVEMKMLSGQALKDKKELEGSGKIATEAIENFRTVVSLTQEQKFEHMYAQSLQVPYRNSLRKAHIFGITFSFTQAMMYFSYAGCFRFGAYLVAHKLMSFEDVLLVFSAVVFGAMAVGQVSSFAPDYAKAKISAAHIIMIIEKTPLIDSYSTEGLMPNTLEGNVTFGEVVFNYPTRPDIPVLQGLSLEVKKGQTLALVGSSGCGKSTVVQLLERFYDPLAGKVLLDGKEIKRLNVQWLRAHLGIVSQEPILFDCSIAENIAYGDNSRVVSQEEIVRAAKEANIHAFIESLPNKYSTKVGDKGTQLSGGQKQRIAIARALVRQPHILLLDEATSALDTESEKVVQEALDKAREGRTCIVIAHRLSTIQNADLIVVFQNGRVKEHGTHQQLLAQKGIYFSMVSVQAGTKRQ

In the case of `COc1ccccc1Oc1c(NS(=O)(=O)c2ccc(C(C)(C)C)cc2)nc(-c2ncccn2)nc1OCCO`, in [1], the parasite load remaining is 23% (inactive). Also, in assay [1], the viability stood at 71%. For the same molecule, the nuclear beta-catenin stimulation was -2.1% (inactive) in assay [2] (at 10 µM) and 0.8% in assay [2] (stimulation, at 2 µM). The insulin secretion stimulation in [3] is 7% (inactive). In addition, in assay [4], the viability decrease is -5.8% (inactive). For the same molecule, the tube area decrease in [5] is 4.9% (inactive). The GLP1 secretion stimulation in assay [6] is 0.2% (inactive). Further, the inhibition of viability in assay [7] was 12.9% (inactive). The viability decrease (inhibition) is 81.4% (active) in [8] and 16.8% (inactive) in assay [9]. In addition, the fold change in assay [10] (setting [15]) is 0.921 (inactive) and 0.93 (inactive) and 0.843 (inactive); in assay [10] (setting [16]), 1.38 and 0.578 and 1.32. Further, the cell count in assay [10] (setting [17]) was 8280 and 8370 and 9010; in assay [10] (setting [18]), 8980 and 9000 and 10700.

Turning to `CN1CCN(C2=Nc3ccccc3Sc3ccc(Cl)cc32)CC1`, the parasite load remaining in assay [1] is 45.5% (inactive). Further, the viability in assay [1] stood at 130%. Besides, the nuclear beta-catenin stimulation was -0.4% (inactive) in assay [2] (at 10 µM) and -0.2% in assay [2] (stimulation, at 2 µM). The insulin secretion stimulation in assay [3] was 16.1% (inactive). Also, in assay [4], the viability decrease is 83.3% (active). The tube area decrease in [5] is 39.2% (inactive). Besides, the GLP1 secretion stimulation in assay [6] was 19% (inactive). In assay [7], the inhibition of viability is 79.7% (active). Further, the viability decrease (inhibition) in assay [8] is 116% (active); in assay [9], 72.4% (active). In addition, the fold change in assay [10] (setting [15]) is 0.882 (inactive); in assay [10] (setting [16]) it was 1.18. Besides, the figures for the cell count in assay [10] (setting [17]) and in assay [10] (setting [18]) were 8380 and 9490, respectively. Further, the z-score in assay [11] (setting [19]) was -0.876 (inactive); in [11] (setting [20]), 0.707.

On to `C1CCN2C[C@@H]3C[C@@H](CN4CCCC[C@@H]34)[C@H]2C1`, for which the fluorescence slope change in assay [12] is 10.6% (inactive). Also, the parasite load remaining in [1] was 47.2% (inactive). Besides, the viability in assay [1] came out at 113%. Moreover, the nuclear beta-catenin stimulation in [2] (at 10 µM) was -0.4% (inactive); in assay [2] (stimulation, at 2 µM), -0.5%. Also, the insulin secretion stimulation in assay [3] is 15.2% (inactive). Besides, the viability decrease in assay [4] was 5.9% (inactive). Besides, the tube area decrease in assay [5] was -8.8% (inactive). For the same molecule, in [6], the GLP1 secretion stimulation was 1.2% (inactive). The inhibition of viability in assay [7] is 22.6% (inactive). The results for the viability decrease (inhibition) in assay [8] and in assay [9] were 3.2% (inactive) and 4.2% (inactive), respectively. The fold change in assay [10] (setting [15]) was 0.853 (inactive); in [10] (setting [16]) it was 1.2. Besides, the cell count in assay [10] (setting [17]) is 8930; in [10] (setting [18]), 10500. For the same molecule, in [13], the remaining NAD was 10 nM (inactive). For the same molecule, the luciferase signal in [14] is 60 AU (inactive).

In the case of `O=C(O)CCc1nc2ccccc2[nH]1`, the nuclear beta-catenin stimulation in assay [2] (at 10 µM) is 2.8% (inactive); in assay [2] (stimulation, at 2 µM), 2.5%. For the same molecule, the insulin secretion stimulation in assay [3] is -1.6% (inactive). For the same molecule, the viability decrease in assay [4] is 3.65% (inactive). In addition, the tube area decrease in [5] is -5.8% (inactive). In assay [6], the GLP1 secretion stimulation was 3.5% (inactive). Also, the inhibition of viability in [7] was -11.8% (inactive). Besides, the viability decrease (inhibition) in assay [8] is 106% (active); in assay [9], 5.2% (inactive). In addition, the fold change in assay [10] (setting [15]) is 0.93 (inactive); in [10] (setting [16]), 1.12. Further, the figures for the cell count in assay [10] (setting [17]) and in [10] (setting [18]) were 8680 and 9340, respectively. For the same molecule, in assay [13], the remaining NAD is 10 nM (inactive).

In the case of `O=C(O)Cc1sc(-c2ccccc2)nc1-c1ccc(Cl)cc1`, the parasite load remaining in assay [1] was 43.2% (inactive). Further, the viability in assay [1] is 106%. Moreover, the nuclear beta-catenin stimulation in [2] (at 10 µM) was -0.8% (inactive); in [2] (stimulation, at 2 µM), -0.1%. The insulin secretion stimulation in assay [3] is 3.3% (inactive). In addition, in [4], the viability decrease is 18.7% (inactive). Also, the tube area decrease in assay [5] is 11.7% (inactive). Besides, in [6], the GLP1 secretion stimulation was -0.5% (inactive). The inhibition of viability in assay [7] is 43.2% (inactive). Besides, the viability decrease (inhibition) in [8] is 32.4% (inactive); in assay [9] it was 16.6% (inactive). For the same molecule, the fold change in assay [10] (setting [15]) was 0.887 (inactive); in assay [10] (setting [16]) it was 0.944. Moreover, the values for the cell count in assay [10] (setting [17]) and in assay [10] (setting [18]) were 10000 and 11300, respectively. The z-score in assay [11] (setting [19]) was -0.576 (inactive) and -0.0336 (inactive); in assay [11] (setting [20]), -0.115 and 0.182.
